Records with an inconclusive call do not appear. Entries that show only a call come without a potency. The source made the active and inactive calls. The call rests on the fitted dose curve; in most records, active means well fitted inhibition curve with a large enough effect; inconclusive means small, poorly fitted or top-dose-only effect; inactive means flat fitted curve, though single readings scatter.
Assay: P-glycoprotein substrates identified in KB-8-5-11 adenocarcinoma cell line, qHTS therapeutic library screen (AID 1346987); further: nearly all actives have a fitted effect of over 65% in size
Details: KB-8-5-11 (P-gp overexpressing) viability, CellTiter-Glo, 72 h; series mostly up to 44.5 µM
Outline: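 In this qHTS, P-gp-rich KB-8-5-11 cells received library compounds across a concentration range. Viability was quantified by luminescence after 72 h at 37 degree C.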
Potency means the concentration at half of the fitted maximal effect.

Row | Compound | Potency
1 | CCN(CC)c1ccc(C(=C2C=CC(=[N+](CC)CC)C=C2)c2ccccc2)cc1 | 4.61 µM (active)
2 | C/C=C/C=C/C=C/C(=O)O[C@@H]1C=C(CO)C(O)(C(=O)OC)[C@@]2(C)CCCC(C)(C)C12 (stereo not given in full) | inactive
3 | O=C(NCCO)c1cccc(-c2cc(Nc3ccc(OC(F)(F)F)cc3)ncn2)c1 | inactive
4 | O=C(NCCCNc1nc(Nc2cccc(CN3CCOCC3)c2)ncc1C1CC1)C1CCC1 | 10.3 µM (active)
5 | CCN(CC)CCCS(=O)(=O)N[C@H](CCc1ccccc1)c1nc(Cc2ccc(Br)cc2)no1 | 23.1 µM (active)
6 | Cc1cn(CCN2CCN(c3ccccc3-c3cc(C#N)cc(C(=O)NCCCN4CCCC4)c3)CC2)c2ccccc12 | 18.4 µM (active)
7 | CCCCc1cc2c(=O)c(C(=O)OC)c[nH]c2cc1OCc1ccccc1 | inactive
8 | COC1C=C(C)C(O)(CO)C2(C)CCCC(C)(C)C12 (stereo not given) | inactive
9 | CC(=O)OCC(=O)[C@@]1(O)[C@H](C)C[C@H]2[C@@H]3C[C@H](F)C4=CC(=O)C=C[C@]4(C)[C@H]3[C@@H](O)C[C@@]21C | inactive
10 | C=C(C(=O)OC)[C@@H]1CC=C2C=CC(=O)[C@H](C)[C@@]2(C)C1 | inactive
11 | COc1c(C)cnc(Cn2cc(C#CCC(C)(C)O)c3c(Cl)nc(N)nc32)c1C | 0.0326 µM (active)
12 | Cc1ccccc1C(C(=O)NC1CCCCC1)N(C(=O)Cn1cnc2ccccc21)c1cccc(F)c1 (stereo not given) | 23.1 µM (active)
13 | COC(C)=O | inactive
14 | COc1ccc(S(=O)(=O)n2cnc3cc(C)c(C)cc32)cc1 | inactive
15 | CC(=O)OC1C(OC(=O)c2ccccc2)C2C(C)(C)CCC(OC(C)=O)C2(C)C23CCC(C)(C2)C(=O)CC13 (stereo not given) | inactive
16 | CCc1c(Cl)c(O)c(Cl)c(O)c1C(=O)O[C@H]1[C@H](O)[C@H](OC)[C@H](OC/C2=C\C=C\C[C@H](O)/C(C)=C\[C@H](CC)[C@@H](O[C@@H]3OC(C)(C)[C@@H](OC(=O)C(C)C)[C@H](O)[C@@H]3O)/C(C)=C/C(C)=C/C[C@@H]([C@@H](C)O)OC2=O)O[C@@H]1C | inactive
17 | Nc1nc2c(nc(Br)n2[C@@H]2O[C@@H]3COP(=O)(O)O[C@H]3[C@H]2O)c(=O)[nH]1 | inactive
18 | CCCCCCCCCCCCCCCC(=O)OCCC1CCN(CCCN2c3ccccc3Sc3ccc(S(=O)(=O)N(C)C)cc32)CC1 | inactive

Row | Compound | Potency
19 | O=C(NC1CCC1)c1ccc(C#Cc2cccc(F)c2)nc1 | inactive
20 | CN(C)Cc1ccccc1 | inactive
21 | C=C1C(=O)OC2C=C(C)CC/C=C(\CO)CC(O)C12 (stereo not given) | inactive
22 | Cc1ccc(/C(=C\CN2CCCC2)c2cccc(/C=C/C(=O)O)n2)cc1 | inactive
23 | O=C(O)c1ccccc1[O-].O=C(O)c1ccccc1[O-].[Zn+2] | inactive
24 | CCCCCCCCCC(=O)O | inactive
25 | CCC(=O)OCC(=O)[C@@]1(OC(=O)CC)[C@H](C)C[C@H]2[C@@H]3CCC4=CC(=O)C=C[C@]4(C)[C@@]3(F)[C@@H](O)C[C@@]21C | inactive
26 | Cc1c(N)nc(C(CC(N)=O)NCC(N)C(N)=O)nc1C(=O)NC(C(=O)NC(C)C(O)C(C)C(=O)NC(C(=O)NCCc1nc(-c2nc(C(=O)NCCCN[C@@H](C)c3ccccc3)cs2)cs1)C(C)O)C(O[C@@H]1O[C@@H](CO)[C@@H](O)[C@H](O)[C@@H]1O[C@H]1O[C@H](CO)[C@@H](O)[C@H](OC(N)=O)[C@@H]1O)c1cnc[nH]1 (stereo not given in full) | inactive
27 | CCC(=O)OCC(=O)[C@@]1(OC(=O)CC)[C@@H](C)C[C@H]2[C@@H]3CCC4=CC(=O)C=C[C@]4(C)[C@@]3(Cl)[C@@H](O)C[C@@]21C | inactive
28 | CCNC1(C(N)=O)CCN(c2ncnc3c2nc(-c2ccccc2Cl)n3-c2ccc(Cl)cc2)CC1 | inactive
29 | C=C1C(=O)O[C@@H]2C=C(COC(C)=O)CC/C=C(\CO)CC[C@@H]12 | inactive
30 | O=C(NCCN1CCN(c2cccc3ccc(O)cc23)CC1)c1ccc(F)cc1 | inactive
31 | Clc1ccc(Nc2nc3ccccc3c3nc(C4CCCCC4)[nH]c23)cc1Cl | 16.4 µM (active)
32 | CC(NCCCc1cccc(C(F)(F)F)c1)c1cccc2ccccc12 (stereo not given) | inactive
33 | c1ccc(-c2cnn3cc(-c4ccc(OCCN5CCOCC5)cc4)cnc23)cc1 | 1.64 µM (active)
34 | CCn1c(=O)c(-c2ccc(-c3cncs3)cc2Cl)cc2cnc(Nc3ccc(N4CCN(C)CC4)cc3)nc21 | 18.4 µM (active)
35 | COC(=O)CC1OC(C)C2=C(O)c3c(O)cccc3C(=O)C23OC13 (stereo not given) | 10.1 µM (active)

— PubChem BioAssay (NCATS)
